Data published in PubChem BioAssay.
The source made the active and inactive calls. Unless noted, how the calls were made is not given here.

How the values were obtained:
[1] = resazurin metabolic signal in HepG2 cells – cell-based, resazurin fluorescence, 24 h, PK04 Diversity Set, profiling panel (AID 1172); details: HepG2 viability, higher = more signal; further: test concentration not given here
[2] = budding yeast growth changes without added modifier – OD600, strain BY4716, 24 h, basal condition, primary screen (AID 1173); details: S. cerevisiae BY4716 growth, OD600, 24 h; higher = more signal, called active from +8 up or from −8 down
[3] = viability profiling in MM1S myeloma cells – cell-based, resazurin fluorescence, basal, 24 h, PK04 Diversity Set, profiling panel (AID 1174); details: higher = more signal, called active from +8 up or from −8 down;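 further: MM1S multiple myeloma cell line; test concentration not given here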
[4] = target: Dihydroorotate dehydrogenase (quinone), mitochondrial (Plasmodium falciparum (isolate 3D7)) (UniProt Q08210); assay: inhibition of P. falciparum DHODH – biochemical, C-terminal His tag, absorbance 600 nm, primary screen (AID 1175); details: PfDHODH enzyme, DCIP absorbance 600 nm; higher = more signal, called active from +8 up or from −8 down;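 further: recombinant parasite enzyme with a five histidine tag at its C terminus; test concentration not given here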
Chain of Dihydroorotate dehydrogenase (quinone), mitochondrial (Plasmodium falciparum (isolate 3D7)) (Q08210 whole entry, looked up): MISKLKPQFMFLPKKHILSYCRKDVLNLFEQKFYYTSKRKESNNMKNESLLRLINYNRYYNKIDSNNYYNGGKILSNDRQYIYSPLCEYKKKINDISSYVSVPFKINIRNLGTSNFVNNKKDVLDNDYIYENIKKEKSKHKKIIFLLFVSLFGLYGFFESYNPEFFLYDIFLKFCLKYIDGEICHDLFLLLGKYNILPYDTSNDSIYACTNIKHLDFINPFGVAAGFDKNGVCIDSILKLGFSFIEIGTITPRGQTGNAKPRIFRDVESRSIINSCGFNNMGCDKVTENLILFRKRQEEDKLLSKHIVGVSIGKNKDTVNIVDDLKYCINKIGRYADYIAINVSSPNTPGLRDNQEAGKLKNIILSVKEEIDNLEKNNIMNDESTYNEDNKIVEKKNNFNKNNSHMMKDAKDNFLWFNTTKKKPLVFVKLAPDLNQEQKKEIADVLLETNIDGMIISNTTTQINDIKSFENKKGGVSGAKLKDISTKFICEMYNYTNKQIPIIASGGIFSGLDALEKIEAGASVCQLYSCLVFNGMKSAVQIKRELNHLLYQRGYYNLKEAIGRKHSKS

[5] = inhibition of PAO1 biofilm formation – strain PAO1, LB-PBS medium, absorbance 600 nm, primary screen (AID 1176); further: test concentration not given here; details: P. aeruginosa PAO1 growth/biofilm, A600, 12 h; higher = more signal
[6] = growth modulation of vineyard yeast isolate – strain RM11-1a, OD600, basal, 24 h, primary screen (AID 1177);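 further: cultures grown under basal conditions with no added stressor; test concentration not given here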; details: S. cerevisiae RM11-1a growth, OD600, 24 h; higher = more signal, called active from +8 up or from −8 down
[7] = growth of efflux-deficient E. coli DRC39 – strain DRC39, OD650, 24 h, E. coli filamentation inducers, primary screen (AID 1178);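 further: growth measured as culture turbidity by optical density at 650 nm; test concentration not given here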; details: E. coli DRC39 acrAB, higher = more signal, called active from +8 up or from −8 down
[8] = growth of efflux-deficient E. coli DRC39 – strain DRC39, OD650, 48 h, E. coli filamentation inducers, primary screen (AID 1179);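 further: screen aims at cell division blockers that make cells filament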; details: E. coli DRC39 delta-acrAB growth, higher = more signal, called active from +8 up or from −8 down
[9] = viability profiling in RPMI8226 myeloma cells – cell-based, resazurin fluorescence, basal, 24 h, PK04 Diversity Set, profiling panel (AID 1180); details: higher = more signal;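 further: RPMI8826 multiple myeloma cell line at 5000 cells per well; test concentration not given here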
[10] = target: E3 ubiquitin-protein ligase XIAP (Homo sapiens) (UniProt P98170); assay: small molecules binding XIAP protein – biophysical, small-molecule microarray, fluorescence 635 nm, primary screen (AID 1181); details: higher = more signal;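 further: score merges 667 nm emission and signal to noise over triplicate slides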
Chain of E3 ubiquitin-protein ligase XIAP (Homo sapiens) (P98170 whole entry, looked up): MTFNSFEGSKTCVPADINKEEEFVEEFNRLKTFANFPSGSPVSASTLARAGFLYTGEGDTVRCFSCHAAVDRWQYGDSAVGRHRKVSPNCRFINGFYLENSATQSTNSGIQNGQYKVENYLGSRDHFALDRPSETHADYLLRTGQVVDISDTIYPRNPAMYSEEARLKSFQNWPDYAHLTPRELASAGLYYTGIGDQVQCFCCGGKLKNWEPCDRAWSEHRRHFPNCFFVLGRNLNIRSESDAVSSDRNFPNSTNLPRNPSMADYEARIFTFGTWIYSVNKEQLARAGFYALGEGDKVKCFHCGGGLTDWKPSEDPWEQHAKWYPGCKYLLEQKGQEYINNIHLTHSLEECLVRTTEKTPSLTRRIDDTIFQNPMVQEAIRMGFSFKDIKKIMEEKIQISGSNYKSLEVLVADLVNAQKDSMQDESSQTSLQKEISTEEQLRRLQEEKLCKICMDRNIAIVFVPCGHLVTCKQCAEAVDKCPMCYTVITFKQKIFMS

Structure (SMILES) | z-score [1] | z-score [2] | z-score [3] | composite z-score [4] | z-score [5] | z-score [6] | z-score [7] | z-score [8] | z-score [9] | composite z-score [10]
CCCCCCC#C[Si](O[C@H](c1ccccc1)c1cn([C@H](CO)Cc2ccccc2)nn1)(C(C)C)C(C)C | 1.13 | -1.93 (inactive) | 0.389 (inactive) | -3.69 (inactive) | 0.395 (inactive) | -0.297 (inactive) | 0.953 (inactive) | 1.57 (inactive) | 0.881 | -0.157
CN(C)C(=O)[C@]1(Cc2ccccc2CN=[N+]=[N-])N=C(c2ccc(OCCCO)cc2)O[C@@H]1c1ccccc1CN=[N+]=[N-] | -0.053 | -0.868 (inactive) | -1.19 (inactive) | 0.587 (inactive) | 1.06 (inactive) | -0.111 (inactive) | 0.187 (inactive) | -0.719 (inactive) | -1.1 | 0.0015
COC(=O)[C@@]1(Cc2ccc(OC)cc2)[C@H]2c3cc(C(=O)N4CCCC4)n(Cc4ccc(OC)c(OC)c4)c3C[C@H]2CN1C(=O)c1ccccc1 | 0.277 | 1.66 (inactive) | -0.994 (inactive) | -0.245 (inactive) | 0.259 (inactive) | 0.744 (inactive) | -0.333 (inactive) | -0.888 (inactive) | -0.636 | -0.0541
C=CC[C@]12N=C(c3ccc(OCCCO)cc3)O[C@H]1c1ccccc1N(Cc1ccccc1)C2=O | -0.882 | 0.143 (inactive) | -3.28 (inactive) | 0.648 (inactive) | 0.603 (inactive) | 0.492 (inactive) | -0.0819 (inactive) | 0.328 (inactive) | -2.3 | -0.122
COc1ccc(CCN2C(=O)[C@@]3(Cc4ccccc42)c2ccccc2C(=O)N(Cc2ccccc2C(F)(F)F)[C@H]3c2ccc(CO)cc2)cc1 | -0.104 | 0.512 (inactive) | 0.35 (inactive) | -21.6 (active) | 0.31 (inactive) | -0.443 (inactive) | -0.0813 (inactive) | -0.374 (inactive) | -0.816 | -0.0102
O=C1O[C@@H](c2ccccc2)[C@@H](c2ccccc2)N2[C@@H](c3ccccc3OCCO)[C@]3(C(=O)Nc4ccc(C#CC5=CCCCC5)cc43)[C@@H](C(=O)Nc3nc4ccccc4s3)[C@H]12 | 0.482 | 1.26 (inactive) | -0.785 (inactive) | -1.7 (inactive) | 2.84 (inactive) | 1.34 (inactive) | -0.583 (inactive) | -1.05 (inactive) | -1.2 | -0.234
C#CCNC(=O)[C@H](Cc1ccccc1)NC(=O)CCC(=O)O | -0.487 | -0.734 (inactive) | -0.135 (inactive) | 0.139 (inactive) | 0.927 (inactive) | -0.051 (inactive) | -0.306 (inactive) | -0.125 (inactive) | -1.28 | -0.239
C=CCN1C(=O)[C@@]2(O[C@@H](CCO)[C@H]([Si](C)(C)c3ccc(OC)cc3)[C@H]2C)c2cc(NC(=O)c3ccc(OC)cc3)ccc21 | -2.49 | -1.77 (inactive) | -3.52 (inactive) | -1.21 (inactive) | 1.53 (inactive) | 1.69 (inactive) | 1.22 (inactive) | 0.586 (inactive) | -4.92 | -0.154
O=C(c1ccccc1)N1Cc2ccccc2[C@@H]2OC(c3ccc(OCCCO)cc3)=N[C@]2(Cc2ccccc2)C1=O | -0.448 | -0.485 (inactive) | -1.79 (inactive) | 0.369 (inactive) | 2.05 (inactive) | 0.843 (inactive) | -0.273 (inactive) | -0.749 (inactive) | -2.49 | -0.102
CC(C)C(=C=CC[C@@H](O)c1ccccc1OCCO)CCO | 0.61 | -13 (active) | 0.11 (inactive) | -5.28 (inactive) | -0.0828 (inactive) | 0.413 (inactive) | 0.272 (inactive) | 0.123 (inactive) | 1.28 | -0.318
COC(=O)[C@@]1(Cc2ccccc2)[C@H]2c3cc(C(=O)N(C)C)n(CCSCCO)c3C[C@H]2CN1C(=O)c1ccccc1 | -0.821 | 0.319 (inactive) | -0.345 (inactive) | -0.394 (inactive) | 0.15 (inactive) | 0.152 (inactive) | -0.976 (inactive) | -0.68 (inactive) | -0.151 | 0.212
CCOC1=C2C(CN(S(=O)(=O)c3ccc(C)cc3)C2c2ccc(C)cc2)C2C(=O)N(c3ccccc3)C(=O)C2C1 (stereo not given) | -0.635 | 0.941 (inactive) | -0.193 (inactive) | -1.12 (inactive) | -0.2 (inactive) | 0.413 (inactive) | -0.392 (inactive) | 0.758 (inactive) | 0.366 | -0.0773
COc1cc(CO)cc(I)c1O[C@H]1C=C(C(=O)NCCO)C[C@@H](N(CCN2CCOCC2)C(=O)C2CCOC2)[C@@H]1O (stereo not given in full) | 1.66 | -2.49 (inactive) | 0.85 (inactive) | 0.938 (inactive) | 0.355 (inactive) | 0.0222 (inactive) | 2.68 (inactive) | 1.5 (inactive) | 0.923 | 0.02
